Shown are actives, neighbours in structure and some others; about 1.2% of the full set was active somewhere.
C-LANA FP = KSHV C-LANA DNA binding inhibition | inhibition, % at 9 µM | hit rate 0.078% among 340,000 | MBP-C-LANA/FAM-LBS DNA binding, fluorescence polarization;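 active = highest replicate inhibition at or above 60% at 9 µM, even if other replicates fall short; inactive = all replicates below 60% inhibition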;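 also: 0% = neutral control wells and 100% = 4 µM acridine orange control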
E coli Lon inh = E. coli protease La inhibition | P0A9M0 | purified E. coli Lon protease, fluorescence polarization | inhibition, % at 7.94 µM | hit rate 0.42% among 360,000 | AID 602123; in the data active = inhibition above about 13%, passing the limit was not always enough;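 also: 0% = enzyme with probe and DMSO and 100% = no enzyme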
Keap1 Nrf2 FP = inhibitors of human Keap1-Nrf2 protein-protein interaction; inhibition, % at 9.4 µM; Keap1 Kelch-Nrf2 peptide fluorescence polarization, 1536-well; AID 504523; Q14145; hit rate 0.15% among 340,000; in the data active = inhibition above about 12%; inconclusive = no clear call, values can overlap the other calls; inactive = below about 7.3%;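 also: human Keap1 Kelch domain with fluorescein labeled Nrf2 9mer peptide probe; 0% = neutral control wells and 100% = peptide positive control; higher means more block of Keap1 binding to Nrf2 peptide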
GLD-1 RNA inh = GLD-1-TGE RNA interaction inhibition (C. elegans); purified GLD-1 + fluorescein TGE RNA, fluorescence polarization; inhibition, % at 5.96 µM; hit rate 0.44% among 320,000; AID 2280;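 active = percent inhibition above a per-plate cutoff, the plate mean of test compounds plus 3 SD, cut at about 30% in these data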;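 also: 0% = DMSO wells with GLD-1 and probe and 100% = wells lacking GLD-1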
MEX-5 binding = C. elegans MEX-5 TCR-2 RNA binding activity; Q9XUB2; MEX-5/FITC-TCR2 RNA binding, fluorescence polarization; hits give low values; activity score (negative = inhibition of binding), % at 10 µM; hit rate 0.38% among 300,000;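 active = inhibition past about -25% in most replicates, and total fluorescence under double the plate's negative control median, limit read from the data; inconclusive = replicates evenly split on the limit, or fluorescence at least double controls; inactive = too little inhibition in most replicates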;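 also: 0% = DMSO and -100% = 5 µM competing unlabeled TCR2 RNA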
Target sequence (Q9XUB2 whole entry, looked up): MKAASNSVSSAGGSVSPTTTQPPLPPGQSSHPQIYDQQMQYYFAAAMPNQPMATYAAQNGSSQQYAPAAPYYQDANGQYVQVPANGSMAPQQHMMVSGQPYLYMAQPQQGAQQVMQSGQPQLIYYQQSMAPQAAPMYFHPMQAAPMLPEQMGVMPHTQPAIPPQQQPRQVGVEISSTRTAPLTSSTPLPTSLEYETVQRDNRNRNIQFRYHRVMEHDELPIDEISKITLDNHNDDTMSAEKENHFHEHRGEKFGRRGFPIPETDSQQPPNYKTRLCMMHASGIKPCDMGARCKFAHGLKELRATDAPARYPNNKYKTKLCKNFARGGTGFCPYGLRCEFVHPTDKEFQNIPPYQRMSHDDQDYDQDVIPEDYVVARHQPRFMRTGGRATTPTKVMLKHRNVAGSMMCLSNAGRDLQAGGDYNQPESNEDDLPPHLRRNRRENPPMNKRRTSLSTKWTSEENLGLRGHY
BCLXL inh = inhibitors of human Bcl-xL; GST-Bcl-xL / FITC-Bim BH3 peptide fluorescence polarization; inhibition, % at 10.9 µM; hit rate 0.7% among 320,000; AID 2129;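 active = inhibition above the mean of all tested compounds plus 3 SD, cutoff set per campaign, cut at about 30% in these data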;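 also: 0% = DMSO wells and 100% = unlabeled Bim-BH3 peptide competitor; inhibitors lower millipolarization by displacing the labeled peptide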
E coli Lon conf = E. coli Lon inhibition confirmation. inhibition, % at 7.94 µM. shares compounds with E coli Lon inh. purified E. coli Lon, fluorescence polarization. hit rate 31% among 1,400; in the data active = inhibition above about 16%;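 also: 0% = enzyme with probe and DMSO and 100% = no enzyme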
* marks the source's active call; other numbers are inactive results; ? = inconclusive; . = no result shown; + = active, no number.

SMILES	C-LANA FP	E coli Lon inh	Keap1 Nrf2 FP	GLD-1 RNA inh	MEX-5 binding	BCLXL inh	E coli Lon conf
COc1ccc(CCn2c(=N)c(S(=O)(=O)c3ccc(C)cc3)cc3c(=O)n4ccccc4nc32)cc1	3	-11	-17	-8	?	0	.
CC[n+]1c(/C=C/Nc2ccccc2)sc2ccccc21	-2	-1	-6	-19	-2	-4	.
CC(C)Cn1c(N)c(C(=O)CSc2ccccc2)c(=O)n(C)c1=O	2	0	2	2	1	8	.
CCN(CC)C(=O)COc1coc(CN2CCN(c3ccccc3F)CC2)cc1=O	-1	6	-1	-2	-1	4	.
O=C(O)C1CCCC2CN3CCc4c([nH]c5ccccc45)C3C(O)C21 (stereo not given)	11	20*	9	35*	-10	86*	2
COc1ccc(N2CCCC2)c(NC(=O)c2ccc([N+](=O)[O-])o2)c1	7	41*	3	74*	-10	76*	-10
O=C(CSc1nnnn1-c1ccc2c(c1)OCCO2)N1CCc2ccccc21	1	-11	2	1	-1	6	.
O=S(=O)(c1ccc(NC(=S)NCc2cccnc2)cc1)N1CCCCC1	-1	-5	-4	5	4	7	.
CC1CCc2nc3ccc(S(=O)(=O)N4CCC(C(=O)O)CC4)cc3c(C(=O)O)c2C1 (stereo not given)	3	3	-3	9	-4	10	.
Nc1ccc2cc3[nH]c4cc(N)ccc4c3nc2c1	164*	+	161*	.	.	.	146*
Cc1ccc(NC(=O)N(Cc2cccs2)Cc2cc3cc4c(cc3[nH]c2=O)OCO4)cc1	.	.	.	1	-1	1	.
CCOc1ccc(NC(=O)NCC2CCN(c3ccc(OC)cc3)C2)cc1 (stereo not given)	-1	23*	-7	3	-1	8	-10
CC1CCN(C(=O)c2ccc3c(c2)NC(=O)/C(=C/c2ccccc2)S3)CC1	-1	3	-4	-1	3	3	.
CCOc1ccc(C2Nc3ccccc3NC3=C2C(=O)CC(C)(C)C3)cc1OC (stereo not given)	1	29*	-2	3	0	1	-2
Cn1c(N2CCCCC2)nc2c1c(=O)[nH]c(=O)n2C	0	2	-2	3	-1	6	.
Cc1onc(-c2c(F)cccc2Cl)c1C(=O)ONC(=O)c1ccco1	4	17*	1	15	-2	13	6
CC(=O)Nc1nc2n(n1)C(c1ccc(Cl)cc1)C=C(C)N2 (stereo not given)	0	-1	-2	3	-2	8	.
NC(=O)c1ncn([C@@H]2O[C@H](CNC(=O)[C@H](N)CSCc3ccccc3)[C@@H](O)[C@H]2O)n1	0	24*	0	.	.	.	0
CC(=O)Nc1cc(-c2ccccc2N(C)C)cn2c(-c3cccc(C(F)(F)F)c3)cnc12	.	+	.	.	.	.	9
Cc1ccc2c(c1)c1c(n2CC(O)CNC2CCCCC2)CCCC1 (stereo not given)	2	28*	-1	-1	-5	8	6
NC(=S)NN=C1c2ccccc2-c2ccccc21	-4	-2	-4	4	-1	3	.
CSCCC(NC(=O)c1ccc(Cl)cc1)C(=O)OCC(C)=O (stereo not given)	0	8	-4	-5	0	4	.
COC(=O)C1=CCCCC(O)=C1C(=O)OC	.	4	.	.	.	.	.
Cc1ccc(Cn2c(=N)c(C(=O)NC3CCCCC3)cc3c(=O)n4ccccc4nc32)cc1	13	-7	-2	-7	?	-2	.
CCN(CC)C(=O)CCn1nc(-c2ccc(C)cc2)c2ccccc2c1=O	-3	-5	0	6	-3	2	.
SMILES	C-LANA FP	E coli Lon inh	Keap1 Nrf2 FP	GLD-1 RNA inh	MEX-5 binding	BCLXL inh	E coli Lon conf
O=C(CNS(=O)(=O)c1ccc(Br)cc1)Nc1ccc2c(c1)OCCO2	-1	3	-8	.	-2	.	.
CCOc1ccc(-c2c[n+](=O)c3c(n2[O-])CCCC3)c(OCC)c1	-1	68*	-2	-3	0	-2	1
CC(=O)Nc1ccc(NC(=O)[C@H](C)NC(=O)c2ccco2)cc1	-1	53*	-2	4	3	1	-8
C=CCn1c(SCC(=O)Nc2sc3c(c2C#N)CCC(C)C3)nc2cc(C(=O)O)ccc2c1=O (stereo not given)	1	48*	-1	3	.	.	2
Cc1cccc(C)c1NC(=O)C1CCN(S(C)(=O)=O)CC1	-1	40*	-2	0	3	7	5
CC(C)(C)c1nc(SCC(=O)NNC(=O)c2ccccc2)c2ccccc2n1	-1	1	-5	7	1	1	.
CC(=O)Nc1cccc(-c2ccnc3c2CC(C)(C(=O)NCC2CC2)O3)c1 (stereo not given)	.	47*	.	.	.	.	-5
Cc1ccc(-c2[nH]c3cc(C(=O)NCCCn4ccnc4)ccc3c(=O)c2O)cc1	2	125*	2	1	-5	-2	92*
CCCS(=O)(=O)c1c(S(=O)(=O)CCC)c2c(C)cccn2c1C(N)=O	1	0	2	-6	4	-1	.
CC(C)n1c2ccccc2c2cc([N+](=O)[O-])ccc21	0	56*	-1	1	1	4	-10
COc1ccc(C2(c3ccc(OC(C)=O)cc3OC(C)=O)CC(c3ccccc3)NC(=S)N2)cc1 (stereo not given)	0	21*	-1	-6	0	-1	12
N#Cc1cccc(NC(=O)CNc2cc(S(=O)(=O)N3CCOCC3)ccc2N2CCCC2)c1	2	-3	2	.	.	.	.
O=C(CSc1nncn1-c1cccnc1)Nc1cccc(C(F)(F)F)c1	0	2	-4	8	-2	4	.
COc1ccccc1C(=O)NNC(=O)c1ccc(Br)o1	1	-10	2	7	-2	2	.
CCCNC(=O)c1ccc2c(=O)c(O)c(-c3ccsc3)[nH]c2c1	-1	+	3	4	?	8	182*
CC(Sc1ccc(S(=O)(=O)N(C)C)cn1)C(=O)NC1CCCC1 (stereo not given)	-1	25*	3	6	.	5	-34
CN1C=CC=C/C1=C1/N=C(c2ccccc2)OC1=O	0	1	-1	-3	2	7	.
Cc1ccc(S(=O)(=O)N2CCc3cc4c(cc3C2C)OCCCO4)cc1 (stereo not given)	2	18*	0	8	1	-2	2
O=C(Oc1ccc2c(c1)O/C(=C\c1ccncc1)C2=O)c1ccccc1	1	24*	-5	75*	-10	81*	32*
CC(C)C[C@@H](CN1CCC[C@H]1CN1C(=O)C(=O)NC[C@@H]1Cc1ccc(O)cc1)N1C[C@H](Cc2ccccc2)N(CCc2ccccc2)C(=O)C1=O	.	11*	.	.	.	.	-1
